Giardia FBPA inh: inhibitors of Giardia lamblia fructose-1,6-bisphosphate aldolase. A8B2U2. purified Giardia FBPA. Potency, µM (series often up to 59.6 µM), most hits filed as inhibitors. 0.71% of 290,000 active; further: nearly all actives have a fitted effect of over 55% in size
Target sequence (A8B2U2 whole entry, looked up): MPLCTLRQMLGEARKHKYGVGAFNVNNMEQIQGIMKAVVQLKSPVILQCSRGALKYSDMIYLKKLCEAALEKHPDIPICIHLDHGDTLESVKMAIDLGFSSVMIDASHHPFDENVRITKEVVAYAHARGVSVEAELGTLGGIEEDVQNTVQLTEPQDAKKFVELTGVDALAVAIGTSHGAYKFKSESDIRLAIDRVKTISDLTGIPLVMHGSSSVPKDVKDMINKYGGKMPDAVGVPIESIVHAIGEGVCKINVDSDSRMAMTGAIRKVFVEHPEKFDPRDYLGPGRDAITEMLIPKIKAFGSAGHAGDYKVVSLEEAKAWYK
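Giardia FBPA (40 nM reagent) was preincubated 10 min at RT with compound (up to 57.5 uM final), then substrate plus GAPDH/TPI/NAD/arsenate coupling system with diaphorase/resazurin was added; resorufin fluorescence (525/598 nm) was read after 20 min.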
AmpC detergent: AmpC beta-lactamase inhibition with detergent present. Potency, µM (doses to about 114 µM), actives largely listed as inhibitors. 0.041% of 370,000 active. P00811. AmpC hydrolysis of nitrocefin, absorbance 480 nm, 0.01% Triton. AID 485294; further: nearly all actives have a fitted effect of over 25% in size
Target sequence (P00811 whole entry, looked up): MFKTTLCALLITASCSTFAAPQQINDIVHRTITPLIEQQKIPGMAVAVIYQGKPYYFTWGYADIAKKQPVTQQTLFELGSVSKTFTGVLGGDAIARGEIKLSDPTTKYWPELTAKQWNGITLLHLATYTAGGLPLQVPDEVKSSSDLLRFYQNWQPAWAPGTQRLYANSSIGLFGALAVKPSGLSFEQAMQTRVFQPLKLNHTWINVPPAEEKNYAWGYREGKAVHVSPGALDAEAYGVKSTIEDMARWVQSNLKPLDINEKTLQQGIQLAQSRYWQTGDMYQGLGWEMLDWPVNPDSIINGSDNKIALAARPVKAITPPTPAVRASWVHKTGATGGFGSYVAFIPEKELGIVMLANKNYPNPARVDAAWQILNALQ
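AmpC (5.3 nM in the dispensed reagent) in 20 mM phosphate pH 7.0 with 0.01% (detergent screen) or 0.0001% Triton X-100 was preincubated with compounds for 15 min at room temperature. Nitrocefin was then added from an 800 uM solution, and hydrolysis was followed at 480 nm.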
AmpC no deterg: inhibitors of E. coli AmpC beta-lactamase without detergent | AmpC nitrocefin hydrolysis, absorbance 480 nm, 0.0001% Triton | Potency, µM (top dose mostly 57.1 µM), hits mostly inhibitors | 0.52% of 330,000 active | AID 485341; further: nearly all actives have a fitted effect of over 20% in size
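AmpC (5.3 nM in the dispensed reagent) in 20 mM phosphate pH 7.0 with 0.01% (detergent screen) or 0.0001% Triton X-100 was preincubated with compounds for 15 min at room temperature. Nitrocefin was then added from an 800 uM solution, and hydrolysis was followed at 480 nm.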
AMA1-RON2 inh: AMA1-RON2 (P. falciparum) interaction inhibition | 0.2% of 360,000 active | Potency, µM (highest dose often 58.2 µM), most hits filed as inhibitors | AlphaScreen AMA1-biotinylated RON2 peptide binding | AID 720542; further: nearly all actives have a fitted effect of over 45% in size
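AMA1 (3D7) with his tag at 25 nM final met compounds first, then biotinylated RON2 peptide at 25 nM; detection used donor plus acceptor beads, 10 µg/mL apiece, read by AlphaScreen after 30 min at room temperature.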
A number is an active result; n = inactive; u = inconclusive; x = no result shown; [ ] = remark or other dose. Sampled rows, rich in hits. Any-hit rate of the full collection: about 1.1%. The call rests on the fitted dose curve; in most records, active means well fitted curve in the direction sought with a large enough effect; inconclusive means small, poorly fitted or top-dose-only effect, or another doubt; inactive means no such curve, though single readings can be large; an effect the other way counts as inactive or inconclusive.

SMILES	Giardia FBPA inh	AmpC detergent	AmpC no deterg	AMA1-RON2 inh
COc1ccc(C(=O)c2ccc(C)cc2)c(OC)c1OC	x	x	x	n
CC(=O)/C(=N\Nc1ccccc1)Sc1nnc(-c2ccccc2)n1-c1ccccc1	u	n	n	n
Cc1ccc(C(=O)N/C(=C\c2ccc(-c3ccccc3[N+](=O)[O-])o2)C(=O)NCCN(C)C)cc1	5.01µM	n	n	n
COc1ccc(OC)c(C2C(C(=O)Nc3ccc(F)cc3)=C(C)Nc3nc(CCCO)nn32)c1 (centres undefined)	u	n	8.91µM	n
COc1ccc(F)cc1S(=O)(=O)NCCc1sc2nc(-c3ccc(F)cc3)nn2c1C	x	n	x	x
Cc1cc(C)cc(NC(=O)CSc2n[nH]c(-c3cccnc3)n2)c1	n	n	n	n
CCc1ccc(S(=O)(=O)/N=C2\C=C(Nc3ccc(C(=O)O)cc3)C(=O)c3ccccc32)cc1	0.447µM	n	n	u
CCCC(=O)N1CCN(c2ccc(NC(=O)c3cc4ccccc4o3)cc2Cl)CC1	10µM	u	n	n
O=C1NC(=O)N(Cc2ccco2)C(=O)/C1=C/c1cccn1CCOc1ccccc1Cl	n	n	13µM	n
CN(C)c1ccc(-[n+]2c(-c3ccccc3)cc(-c3ccccc3)cc2-c2ccccc2)cc1	n	n	n	n
C[C@@H]1CN([C@H](C)CO)C(=O)CCCn2nncc2CO[C@H]1CN(C)S(=O)(=O)c1cccc(F)c1	x	x	x	n
O=C(/C(=N/N=C/c1ccc(O)c(O)c1O)c1ccccc1)c1ccccc1	u	n	20µM	n
Clc1ccc(CSc2cc3c(nn2)-c2ccccc2CC3)cc1Cl	n	n	0.32µM	n
CCOC(=O)c1cccc(NC2c3ccccc3C(=O)N2Cc2ccco2)c1 (centres undefined)	n	u	0.891µM	n
CCCCCCN1C=C/C(=C\C=C(C#N)C#N)c2ccccc21	n	u	n	n
CCCCCC(=O)N1C[C@@H](n2cc(-c3ccc(F)cc3)nn2)[C@H](O)C[C@@H]1c1ccc(Cl)cc1	x	x	x	n
COC(=O)c1ccc(N2CCc3ccccc32)c([N+](=O)[O-])c1	n	n	n	12.6µM
CC1=C(C)C(=O)C(CCCCC#CCCCC#CCO)=C(C)C1=O	17.7µM	n	n	n
COc1ccc(CCn2c(NCc3ccco3)nc3c2c(=O)[nH]c(=O)n3C)cc1	n	n	n	n
Cc1cc(C)c(N)c(C(=O)O)c1	n	n	n	n
O=C(Nc1ccc(C(F)(F)F)cc1)C1CCCN(S(=O)(=O)c2cccc3cccnc23)C1 (centres undefined)	x	n	x	x
COc1ccc(N2CCN(C(=O)c3cccnc3SCc3cccc(Br)c3)CC2)cc1	n	n	n	31.6µM
COc1cc(Cl)c(C)cc1NC(=O)CSc1sc2c(O)cc(=O)[nH]c2c1C#N	n	n	1.58µM	n
COc1ccc(C(=O)c2coc3c2C(=O)C(=O)c2ccccc2-3)cc1	7.06µM	n	n	n
O=C(Cc1ccc(-c2ccccc2)cc1)NCCS(=O)(=O)N1CCN(c2cccc(Cl)c2)CC1	x	n	x	x
SMILES	Giardia FBPA inh	AmpC detergent	AmpC no deterg	AMA1-RON2 inh
COc1cc(Cl)c(C)cc1NC(=O)CCc1c(C)nc2c3cccnc3nn2c1C	x	n	x	x
C[C@]12CC(=CO)C(=O)C[C@@H]1CC[C@@H]1[C@@H]2CC[C@@]2(C)[C@H]1CC[C@]2(C)O	n	50.1µM	n	x
Cc1cc(OCCCn2ccnc2)ccc1C(C)C	n	n	n	u
O=C(COC(=O)c1ccc(NS(=O)(=O)c2cccs2)cc1O)Nc1nc2ccccc2s1	n	n	1.58µM	n
NC(=S)NNC(=O)Nc1cccc(Cl)c1	n	n	n	n[11.6 µM]
COc1ccc(CCNC(=O)CSc2ccc(-c3ccco3)nn2)cc1OC	n	n	n	n
COc1cccc(NC(=O)c2nnn(Cc3cccc(C(F)(F)F)c3)c2N)c1	x	n	x	x
C=CCN1C(=O)CS/C1=C(\C#N)S(=O)(=O)c1ccc(C)cc1	n	n	14.1µM	n
Cc1ccc(C)c2sc(N3CCN(C(=O)C(C)(C)C)CC3)nc12	x	n	x	x
CN(C)c1ccc(C=c2c3ccccc3n3c2cc(-c2ccccc2)[n+]3C)cc1	x	x	x	32µM
CCOC(=O)c1c(-c2ccccc2)oc2ccc(NS(=O)(=O)c3ccc(C(C)C)cc3)cc12	x	n	x	x
Cc1cc(=O)oc2cc(OCc3ccccc3)ccc12	n	n	n	n
CC1CN(CN2C(=O)c3ccccc3C2=O)CC(C)O1 (centres undefined)	n	n	5.62µM	n
CCOC(=O)C1=C(C)Nc2ccccc2N=C1NC(=O)C(c1ccccc1)c1ccccc1	n	n	28.2µM	n
Cc1ccc(N=Nc2c(C)[nH]n(-c3ccccc3)c2=O)cc1Br	u	n	n	n
CCN(CC)c1ccc(NC(=O)Nc2ccccc2)cc1	n	n	n	u
COc1ccc(NC(=O)CN2C(=O)CSc3ccc(S(=O)(=O)N(C)C)cc32)cc1Cl	x	n	x	x
C=CCNC(=S)N1CCC(Cc2ccccc2)CC1	u	n	n	n
O=c1ccc2nc3ccccc3sc-2c1	x	x	x	14.1µM
CCOC(=O)C1CCN(C(=O)Nc2ccc3nc(-c4ccco4)c(-c4ccco4)nc3c2)CC1	u	n	u	u
Cc1ccc(NC(=S)NC(=O)C2CCCC2)cc1C	x	n	3.2µM	n
COc1ccc(NC(=O)N2c3ccccc3C(C)=CC2(C)C)cc1	n	n	n	n
O=C(Nc1ccn(CCCNC2CCN(Cc3ccccc3)CC2)c(=O)n1)OCc1ccccc1	x	x	x	n
O=c1cc2oc3cc(O)c(O)cc3c(-c3ccccc3[N+](=O)[O-])c-2cc1O	u	n	1.1µM	0.71µM
CC(NS(=O)(=O)c1ccc(Br)cc1)C(c1cccs1)N1CCN(C)CC1 (centres undefined)	n	u	45µM	n
SMILES	Giardia FBPA inh	AmpC detergent	AmpC no deterg	AMA1-RON2 inh
COCCNC(=S)N1CCC2CC1c1cc(-c3ccc4c(c3)OCO4)ccc12 (centres undefined)	x	x	x	n
N=C1/C(=C\c2ccc(-c3cc(Cl)cc(Cl)c3)o2)C(=O)N=C2SC=C(c3ccccc3)N12	n	n	n	n
COc1ccc(/C=N/NC(=O)c2ccccc2O)cc1Cn1cc([N+](=O)[O-])cn1	n	n	6.3µM	n
CN(CCCNC(=O)c1ccc(/C=N/O)nc1)CCCN(C)Cc1ccccc1	x	u	n	n
Cc1c(C(=O)N/N=C/c2ccc(Cl)cc2)[nH]c2ccc(Cl)cc12	n	n	14.1µM	n
COc1ccc(NC(=O)N2c3ccc(OC)cc3C(C)=CC2(C)C)cc1	11µM	u	n	n
Cn1c(SCC(=O)Nc2ccc(F)cc2)nnc1-c1cccnc1	n	u	32µM	n
CC1=C2C3OC(=O)C(C)C3CCC2(C)C=C(Cl)C1=O (centres undefined)	x	x	x	n
NC(N)=NC(N)=Nc1cccc2ccccc12	n	n	n	n
CSC[C@H]1CN(CCc2ccccc2)C(=O)[C@@H]1CC(=O)Nc1ccccc1	x	x	x	n
N#Cc1c(NC(=O)CSc2ncnc3sccc23)oc(-c2ccco2)c1-c1ccco1	u	n	1.78µM	n
CCOc1ccc(-c2c(C(=O)N/N=C/c3cccc(Br)c3)nnn2-c2nonc2N)cc1	x	n	16µM	n
Cc1ccc(NC(=S)Nc2ccc3nc(-c4ccccn4)c(-c4ccccn4)nc3c2)cc1C	1.26µM	u	n	n
Cc1cc(C)cc(NC(=O)COC(=O)c2n[nH]c3ccccc23)c1	n	n	16µM	n

Bioassay records from PubChem BioAssay.
